Screening data (PubChem BioAssay)
The entries come from a sample that favours hits as a whole.
RT RNaseH block: HIV-1 RT RNase H inhibitors, primary screen, biochemical, fluorescence; RT-RNase H RNA/DNA duplex cleavage; 1.9% of 65,000 active; inhibition, % at 10 µM; AID 565, 2006; Gag-Pol polyprotein (Human immunodeficiency virus type 1 group M subtype B (isolate …; in the data active = inhibition above about 50%
A number is an active result.

How did CCOC(=O)N1CCN(C(=O)CN(c2cccc(C(F)(F)F)c2)S(C)(=O)=O)CC1 do in these assays?
RT RNaseH block: inactive

How did CC(=O)NCCn1c(SCc2cc(=O)n3cc(Cl)ccc3n2)nc2ccccc2c1=O do in these assays?
RT RNaseH block: inactive

How did O=C1c2ccccc2C(=O)N1c1ccc(-c2nc3ccccc3o2)cc1 do in these assays?
RT RNaseH block: inactive

What do the screens show for `c1cc2[nH]snc2c2nc(C3CC3)nc12`?
RT RNaseH block: inactive

Results for CN1CCc2c(sc3c2C(=O)NC(c2cccc(OC(=O)c4cccs4)c2)N3)C1 (stereo not given) ?
RT RNaseH block: inactive

What do the screens show for `CC(=O)c1cc(-c2ccccc2)n(CC(=O)N2CCC(N3CCCCC3)CC2)c1C`?
RT RNaseH block: inactive

Results for CC(=O)N(CC(C)(C)CC=C(C)C)c1ccccc1 ?
RT RNaseH block: inactive

What do the screens show for `COc1cc(C2C(C#N)=C(N)Oc3cc(N(C)C)ccc32)cc2c1OCO2` (stereo not given)?
RT RNaseH block: inactive

How did Cc1cc(C)n2c(SCC(=O)N3CCN(S(=O)(=O)c4ccc(Cl)cc4)CC3)nnc2n1 do in these assays?
RT RNaseH block: 70

What do the screens show for `O=C(Nc1cccnc1)C1CCCN(S(=O)(=O)c2cccc3nsnc23)C1` (stereo not given)?
RT RNaseH block: inactive

What do the screens show for `Cc1cccc(NC(=O)c2cc(-c3ccco3)nc3ccccc23)n1`?
RT RNaseH block: inactive

What do the screens show for `COc1cccc(Oc2cncnc2-c2ccc(OC)cc2O)c1`?
RT RNaseH block: inactive

What do the screens show for `COc1ccc(Cn2c3nc4ccccc4nc3c3c(=O)n(Cc4ccco4)c(C)nc32)cc1`?
RT RNaseH block: 62

Results for Cc1cc(Cl)ccc1OCC(=O)NCCC(=O)O ?
RT RNaseH block: inactive

What do the screens show for `C=CCn1c(SCc2c(C)noc2C)nnc1C1COc2ccccc2O1` (stereo not given)?
RT RNaseH block: inactive

How did CCOC(=O)N1CCC(Nc2nc3ccccc3nc2NS(=O)(=O)c2ccc(Cl)cc2)CC1 do in these assays?
RT RNaseH block: inactive

What do the screens show for `O=C(CCc1ccccc1)Nc1nc2ccc(S(=O)(=O)N3CCOCC3)cc2s1`?
RT RNaseH block: 63.8

What do the screens show for `COc1ccc(OC)c(Nc2nc(-c3sc(N)nc3C)cs2)c1`?
RT RNaseH block: inactive

How did CC1(C)Cc2c(sc(NC(=O)c3ccc(Br)o3)c2C#N)CO1 do in these assays?
RT RNaseH block: inactive

Results for Nc1ncnc2nc(SCc3ccccc3)[nH]c12 ?
RT RNaseH block: inactive

How did Cc1ccccc1NC(=O)c1nc[nH]c1C(=O)NCc1ccccc1 do in these assays?
RT RNaseH block: inactive

Results for CCSc1nnc(NC(=O)c2csc3c2CCC(C)C3)s1 (stereo not given) ?
RT RNaseH block: 58.1

Results for CCc1nnc(NC(=O)C2Cc3ccccc3CN2S(=O)(=O)c2cccs2)s1 (stereo not given) ?
RT RNaseH block: 50.5

What do the screens show for `COc1ccccc1N1CCN(CCCNC(=O)Nc2ccccc2)CC1`?
RT RNaseH block: inactive

Results for CC1(C)Cc2c(C#N)c(N3CCN(C(=O)c4ccccc4)CC3)nc(-c3ccco3)c2CS1 ?
RT RNaseH block: 56

How did COc1ccccc1CNC(=O)C1CCCN1S(=O)(=O)c1cccc2cccnc12 (stereo not given) do in these assays?
RT RNaseH block: inactive

Results for CCOC(=O)CN1C(=O)C(O)(C2CCc3ccccc3C2=O)c2ccccc21 (stereo not given) ?
RT RNaseH block: inactive

Results for CCC(C)NC(=O)CCNS(=O)(=O)c1ccc(Br)cc1 (stereo not given) ?
RT RNaseH block: inactive

What do the screens show for `O=C(Cc1cccs1)N(Cc1ccco1)C1(C(=O)NC2CCCC2)CCCCC1`?
RT RNaseH block: inactive

How did COCCOC(=O)c1c(C)n(C)c2ccc(OC(=O)C3CC3)cc12 do in these assays?
RT RNaseH block: inactive

What do the screens show for `CCC(C)C(NC(=O)c1ccccc1NC(=O)c1ccco1)C(=O)O` (stereo not given)?
RT RNaseH block: inactive

What do the screens show for `CCCCN(CC)S(=O)(=O)c1ccc(C(=O)Nc2nnc(-c3ccccc3Cl)o2)cc1`?
RT RNaseH block: inactive

Results for CCOCC(=O)N1CCCC(C(=O)OCC)C1 (stereo not given) ?
RT RNaseH block: inactive

What do the screens show for `CCOC(=O)c1c(NC(=O)OC)sc(C(=O)N(C)C)c1C`?
RT RNaseH block: 52

How did O=C(Nc1nnc(C2CC2)s1)C1Cc2ccccc2CN1S(=O)(=O)c1cccs1 (stereo not given) do in these assays?
RT RNaseH block: 58.9

How did CCn1nnnc1-c1ccc(OC)c(S(=O)(=O)NCCc2ccccc2)c1 do in these assays?
RT RNaseH block: inactive

How did Cc1ccsc1C1NC(=O)c2c(sc3c2CCCC3)N1 (stereo not given) do in these assays?
RT RNaseH block: 58

What do the screens show for `CSc1nc2[nH]c3c(c2c2nncn12)CC(C)(C)OC3`?
RT RNaseH block: inactive

What do the screens show for `COc1cc(CN2CCC(C(=O)N3CCCC(C)C3)CC2)cc(Br)c1O` (stereo not given)?
RT RNaseH block: inactive

What do the screens show for `O=C(c1ccc2c(c1)OCO2)N(c1ccc(Cl)cc1)C1C=CS(=O)(=O)C1` (stereo not given)?
RT RNaseH block: inactive

How did N#CC1=C(C2CC2)CC(c2ccccc2)C(C#N)=C1N (stereo not given) do in these assays?
RT RNaseH block: inactive

Results for CCOC(=O)c1cn2c3c(c(F)c(F)c(F)c3c1=O)SC(N1CCCC1)=N2 ?
RT RNaseH block: inactive

What do the screens show for `O=C(CSc1nnc(COc2ccccc2)o1)N1CCN(c2ccccc2)CC1`?
RT RNaseH block: inactive

What do the screens show for `CCCCCn1c(=O)c(C(=O)Nc2ccncc2)c(O)c2ccccc21`?
RT RNaseH block: 83

Results for Nc1c(S(=O)(=O)c2cccs2)c2nc3ccccc3nc2n1/N=C/c1cccc(O)c1 ?
RT RNaseH block: inactive

Results for O=C(CSc1nnc(COc2ccccc2)n1-c1ccccc1)c1cccs1 ?
RT RNaseH block: inactive

Results for O=C(NCc1cccnc1)c1cn(CCc2ccccc2)nn1 ?
RT RNaseH block: inactive

What do the screens show for `Cc1ccc2oc(-c3ccc(NC(=O)c4ccc5c(c4)OCO5)cc3)nc2c1`?
RT RNaseH block: 64

Results for CC1=C(C(N)=O)C(c2ccccn2)n2nc(SCc3ccccc3Cl)nc2N1 (stereo not given) ?
RT RNaseH block: inactive

Results for COc1ccc(OC)c(S(N)(=O)=O)c1 ?
RT RNaseH block: inactive

How did Cc1ccc(C2NC(=O)c3c(sc4c3CCN(C)C4)N2)o1 (stereo not given) do in these assays?
RT RNaseH block: inactive

What do the screens show for `Cc1ccc(-n2nc(C)c3c2OC(N)=C(C#N)C3c2ccc(F)cc2)cc1` (stereo not given)?
RT RNaseH block: inactive

Results for COc1ccc(NC(=O)c2nc[nH]c2C(=O)Nc2ccccc2C)cc1 ?
RT RNaseH block: inactive

What do the screens show for `O=C(Nc1ccc(-c2nc3ccccc3o2)cc1)c1ccc2c(c1)OCO2`?
RT RNaseH block: inactive

What do the screens show for `O=C1C2C(C(=O)N1Cc1cccnc1)C1C=CC2C12CC2` (stereo not given)?
RT RNaseH block: inactive

How did CN1CCN(S(=O)(=O)c2ccc(NC(=O)c3ccc(Br)s3)cc2)CC1 do in these assays?
RT RNaseH block: inactive

How did O=c1[nH]c2cc3c(cc2cc1CN(CCCO)Cc1nnnn1Cc1ccc(F)cc1)OCO3 do in these assays?
RT RNaseH block: inactive

How did Cc1ccc(C)c(S(=O)(=O)NC(CC(C)C)C(=O)O)c1 (stereo not given) do in these assays?
RT RNaseH block: inactive

What do the screens show for `CCC(Sc1nc2cc3c(cc2c(=O)n1Cc1ccco1)OCO3)C(=O)Nc1cccc(OC)c1` (stereo not given)?
RT RNaseH block: 59.8

What do the screens show for `COc1ccc2c(CC(=O)Nc3ccc(OC)c(NS(=O)(=O)c4ccc(F)cc4)c3)coc2c1`?
RT RNaseH block: inactive
